Drawing on PubChem BioAssay AID488975 (Johns Hopkins Ion Channel Center, 2010), this text covers B-score and outcome for 98 molecules.

In all, about 310,000 compounds went through this assay and about 2,600 (0.84%) were called active.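 The calls were made as follows: active = B-score over 3 SD under the library average, and starting fluorescence ratio not unusually high; inactive = the rest.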 For the sample, actives were picked, then their nearest neighbours and some compounds at random. A structure can be active in one record and inactive in another.

The target of this experiment is High affinity choline transporter 1 (Homo sapiens) (UniProt Q9GZV3). Nature of the experiment: inhibits the human high affinity choline transporter (AID 488975).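 As to B-score: choline stimulus applied at its EC90 after an EC20 pre-addition; B-score computed on integrated fluorescence ratio after choline addition.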 As to conditions: CHT-expressing cells, membrane potential dye, choline response, at 10 µM; hits give low values.
High affinity choline transporter 1 (Homo sapiens), sequence (Q9GZV3 whole entry, looked up): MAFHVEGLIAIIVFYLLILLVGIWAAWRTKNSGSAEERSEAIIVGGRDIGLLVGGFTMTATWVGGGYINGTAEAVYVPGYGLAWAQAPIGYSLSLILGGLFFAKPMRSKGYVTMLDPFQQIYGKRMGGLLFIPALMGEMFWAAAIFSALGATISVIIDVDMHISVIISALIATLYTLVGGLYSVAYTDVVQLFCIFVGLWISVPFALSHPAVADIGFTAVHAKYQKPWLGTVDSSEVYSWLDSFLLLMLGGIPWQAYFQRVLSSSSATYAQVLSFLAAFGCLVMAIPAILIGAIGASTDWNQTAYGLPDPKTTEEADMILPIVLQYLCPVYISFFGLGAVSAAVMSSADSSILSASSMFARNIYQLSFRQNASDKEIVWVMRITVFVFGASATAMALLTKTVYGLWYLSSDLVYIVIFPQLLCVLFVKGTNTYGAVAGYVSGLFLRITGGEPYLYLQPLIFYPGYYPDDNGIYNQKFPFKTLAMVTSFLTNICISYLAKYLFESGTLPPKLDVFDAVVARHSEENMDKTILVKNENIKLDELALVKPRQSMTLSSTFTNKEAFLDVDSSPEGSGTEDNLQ
For `O=C(Nc1ccc2c(c1)CCC2)c1cccc(S(=O)(=O)N2CCN(c3ccc(F)cc3)CC2)c1`, the B-score result is “inactive”.
With `OC1CN=C2Sc3ccccc3N2C1` (centres undefined), the B-score was -5.4 (active).
Still for that read-out and setting: the same measure for `CC(=O)NCC(O)c1ccc([N+](=O)[O-])cc1` (centres undefined): “inactive”; for `Cc1cc(Nc2ccc(Br)cc2)nc2ccccc12`: “inactive”.
The same measure, in the same setting: the same measure for `O=C(CN1C(=O)CSc2ncccc21)N1CCOCC1`: “inactive”.
For `O=c1c2ccccc2nnn1CSc1nc2sc3c(c2c(=O)n1CC1CCCO1)CCC3` (centres undefined), the B-score is -11.3 (active).
The same measure, in the same setting: the value for `COc1ccc(-n2nnnc2SCC(=O)c2ccc(OC)c(OC)c2)cc1` was “inactive”.
Still for that read-out and setting: the same measure for `Nc1c(-c2ccccc2)nnn1Cc1ccccc1`: “inactive”; for `Cc1ccc(CS(=O)(=O)c2ncc(Cl)c(C(=O)Nc3nnc(C)s3)n2)cc1`: -9.37 (active); for `Cc1ccc([N+](=O)[O-])cc1S(=O)(=O)N1CCCN(C)CC1`: “inactive”.
The same measure, in the same setting: the value for `O=C(O)/C=C/c1cn(-c2ccccc2)nc1-c1cccs1` was “inactive”; that for `COc1ccc(NS(=O)(=O)c2ccc(C)c(C(=O)NCC(c3cccs3)N3CCOCC3)c2)cc1` (centres undefined) was “inactive”.
Take `COc1ccc(NC(=O)c2ccccc2[N+](=O)[O-])cc1OC`: the B-score result is “inactive”.
As to `CC1(C)CC(=O)c2sc(N)nc2C1`, the B-score entry is “inactive”.
For `O=C(NCCCn1ccnc1)C(=O)c1cn(CC(=O)N2CCCCCC2)c2ccccc12`, the B-score was -6.23 (active).
As for `O=C(Nc1ccc2nc3n(c(=O)c2c1)CCCC3)c1ccc(Cl)nc1`, the B-score result is “inactive”.
As to `COc1ccc(CCNc2cc(N3CCN(C(=O)c4ccccc4OC)CC3)ccc2[N+](=O)[O-])cc1OC`, the B-score result is “inactive”.
Same read-out and setting: the value for `CCCCn1c(N)c(N(CC(C)C)C(=O)c2ccc(-n3c(C)ccc3C)cc2)c(=O)[nH]c1=O` was “inactive”.
The same measure, in the same setting: the same measure for `O=C(/C=C/c1cn(-c2ccccc2)nc1-c1ccc2c(c1)OCCO2)NCCCN1CCOCC1`: -5.76 (active); for `COc1cc(OC)cc(C(=O)Nc2ccc(S(=O)(=O)Nc3cc(C)on3)cc2)c1`: “inactive”.
For `Cc1ccc(-c2cc(C(=O)NC3CCN(Cc4ccccc4)CC3)c3ccccc3n2)cc1`, the B-score result was “inactive”.
Still for that read-out and setting: the value for `Cn1c(=N)n(CC(O)c2cccs2)c2ccccc21` (centres undefined) was “inactive”; that for `CCS(=O)(=O)C1=NSC2=NC(=O)/C(=C\c3ccc(OS(=O)(=O)c4ccccc4)cc3)C(=N)N21` was -7.46 (active).
On to `COc1ccc(/C=C2\SC(=O)N(CCC(=O)NCCCn3ccnc3)C2=O)cc1`, for which the B-score result was “inactive”.
On to `CCOC(=O)c1ccc(NC(=O)c2cccnc2)cc1`, for which the B-score result was “inactive”.
On the same count and under the same terms, the same measure for `Cc1cccnc1NC(=O)c1cccc(S(=O)(=O)N2CCN(c3ccc(F)cc3)CC2)c1`: -6.97 (active); for `O=C(CCCN1C(=O)/C(=C\c2ccccc2)SC1=S)Nc1ccccc1O`: “inactive”; for `COc1ccc(C(=O)N(Cc2ccccc2)c2ccc(C)cc2)cc1S(=O)(=O)N1CCOCC1`: “inactive”.
Still for that read-out and setting: the same measure for `CCCCn1c(=O)c(C(C)=O)c(O)c2ccccc21`: “inactive”; for `COC(=O)c1ccc(SCc2ccccc2)nc1`: “inactive”; for `O=C(/C=C/c1ccc(F)cc1)Nc1cccc(S(=O)(=O)Nc2cccc(C(F)(F)F)c2)c1`: “inactive”.
Same read-out and setting: the same measure for `COc1ccc(/C=N/NC(=O)c2cc(-c3cccc(C)c3)nc3ccccc23)cc1O`: “inactive”; for `O=C(c1ccc(F)cc1)N1CCC(C(=O)N2CCN(S(=O)(=O)c3ccccc3Br)CC2)CC1`: “inactive”.
As for `NC(=O)NCCCC(=O)O`, the B-score entry was “inactive”.
Still for that read-out and setting: the value for `Oc1c(Cl)cc(Cl)c(Cl)c1Cc1c(O)c(Cl)cc(Cl)c1Cl` was -6.87 (active).
On the same count and under the same terms, the same measure for `COc1ccc(NC(=O)CN(C)C(=O)Cc2coc3cc(C)c(C)cc23)cc1`: “inactive”; for `Cc1ccc(C(=O)Nc2ccc3c(c2)OCO3)cc1S(=O)(=O)N1CCCCC1`: “inactive”.
On the same count and under the same terms, the same measure for `O=C(c1c(F)cccc1Cl)N1CCN(S(=O)(=O)c2ccc3c(c2)OCCCO3)CC1`: -5.01 (active).
Take `CN1CCN(NC(=O)c2ccc(S(=O)(=O)N3CCCCCC3)cc2)CC1`: the B-score entry was “inactive”.
With `COc1ccc(S(=O)(=O)N2CCCCCC2)cc1C(=O)N(C)Cc1cccc(OC)c1OC`, the B-score result is “inactive”.
As for `Cc1oc2c(F)c(F)c(F)c(F)c2c1S(=O)(=O)Nc1cccc(C(F)(F)F)c1`, the B-score was -5.14 (active).
On the same count and under the same terms, the value for `CCc1ccc(C(=O)NNC(=O)C2CCN(c3ncnc4sc(C)c(C)c34)CC2)cc1` was “inactive”.
Same read-out and setting: the value for `Cc1ccc(Cl)c(OCC(=O)N(C)CC(=O)Nc2ccc(N3CCOCC3)cc2)c1` was “inactive”; that for `COc1cc(C(=O)NCC(=O)NCCSc2ccc(Br)cc2)cc(OC)c1OC` was “inactive”.
The same measure, in the same setting: the same measure for `CC(=N\NC(=O)c1cc(Br)ccc1O)/C(=N/O)C(=O)Nc1ccccc1`: “inactive”.
As for `CC1=NNC(=O)C1Cc1c(Cl)cccc1Cl` (centres undefined), the B-score result is “inactive”.
For the molecule `CC1(C)SC2C(NC(=O)COc3ccccc3)C(=O)N2C1C(=O)O` (centres undefined), the B-score is -6.15 (active) and the molecule was classed as inactive.
As to `Cc1ccc(C(=O)NNC(=O)C(C)Oc2ccc3ccccc3c2)o1` (centres undefined), the B-score entry is “inactive”.
On to `C/C(=N\NC(=S)NCc1ccccc1)c1ccc(Cl)cc1`, for which the B-score result is “inactive”.
For `O=C(Nc1cccc2cccnc12)c1cccc(Cl)c1`, the B-score entry is “inactive”.
Still for that read-out and setting: the same measure for `O=C(O)c1ccc(/C=N/NC(=O)c2ccc(Br)cc2)cc1`: “inactive”.
For `CCCn1c(C)cc(/C=C(\C#N)C(=O)OCC(=O)N(C)c2c(N)n(Cc3ccccc3)c(=O)[nH]c2=O)c1C`, the B-score entry is “inactive”.
On the same count and under the same terms, the value for `O=C(Nc1ccc(F)c([N+](=O)[O-])c1)C1CCCO1` (centres undefined) was “inactive”; that for `Cc1ccc(C(=O)NC2CCCC(C)C2C)cc1S(=O)(=O)N1CCCCC1` (centres undefined) was -9.32 (active); that for `Cc1ccc(C(=O)NNC(=O)c2ccncc2)cc1S(=O)(=O)N1CCCCC1` was “inactive”.
On to `Cc1c(NC(=O)C(C)OC(=O)c2c3c(nc4ccccc24)CCC(C)C3)c(=O)n(-c2ccccc2)n1C` (centres undefined), for which the B-score entry is “inactive”.
As to `COc1ccc(-c2nn(-c3ccccc3)cc2/C=C\C(=O)N2CCOCC2)cc1[N+](=O)[O-]`, the B-score result is “inactive”.
Turning to `CCOc1ccc(C(=O)Nc2ccc(S(=O)(=O)Nc3cc(C)on3)cc2)cc1`, the B-score entry was “inactive”.
As for `Cc1ccc(Cc2nnc(SCC(=O)Nc3ccccc3C)[nH]c2=O)cc1`, the B-score entry was “inactive”.
For `Cc1ccc2nc(Nc3ccccc3)cc(C)c2c1`, the B-score is -8.75 (active).
On the same count and under the same terms, the value for `CCOC(=O)C(C)N(c1ccccc1Cl)S(C)(=O)=O` (centres undefined) was “inactive”; that for `O=S(=O)(c1ccccc1)N1CCC(c2ccccc2)CC1` was “inactive”.
The same measure, in the same setting: the value for `N#CC1(NC(=O)COC(=O)CSc2ccc(F)cc2)CCCCC1` was “inactive”; that for `COc1ccc(C(=NN)c2ccc(OC)cc2)cc1` was “inactive”.
Still for that read-out and setting: the value for `COc1ccc(N2CC(NS(=O)(=O)c3ccc4ccccc4c3)CC2=O)cc1` (centres undefined) was “inactive”; that for `CCc1nccn1S(=O)(=O)c1cccc([N+](=O)[O-])c1` was “inactive”.
`CN(C(=O)c1cc2c(=O)n3ccccc3nc2s1)C1CCCCC1`: the B-score entry was “inactive”.
Still for that read-out and setting: the value for `CC(C)OC(=O)Cn1nc(C(F)(F)F)c2c1CCCC2` was “inactive”; that for `CC(C)(C)C(=O)/C(C#N)=C/c1ccc(O)cc1` was -5.45 (active).
In the case of `COC(=O)c1ccccc1NC(=O)Cn1nc(C(F)(F)F)c2c1CCC2`, the B-score was -5.17 (active).
Consider `COc1ccc(Cc2nnc(SCC(=O)N(c3ccccc3)C(C)C)n(N)c2=O)cc1`, for which the B-score result was “inactive”.
For the molecule `COc1cccc(-c2nn(-c3ccccc3)cc2/C=C(\C#N)C(=O)NCCCn2ccnc2)c1`, the B-score was -6.63 (active).
`COc1ccc(Cl)cc1NC(=O)CN(C)C(=O)c1cc(-c2cccs2)nn1-c1ccccc1`: the B-score entry was “inactive”.
Regarding `COc1cc(C2C(C(=O)c3cccs3)=C(O)C(=O)N2CCN2CCOCC2)ccc1OCCC(C)C` (centres undefined), the B-score result is “inactive”.
The same measure, in the same setting: the same measure for `CC1CCCC(NC(=O)c2cccc(N3CCCC3=O)c2)C1C` (centres undefined): -5.25 (active); for `NC(=O)c1ccsc1NC(=O)COC(=O)Cc1n[nH]c(=O)c2ccccc12`: “inactive”.
The same measure, in the same setting: the same measure for `O=C(c1cccs1)C1C(c2ccc(Br)cc2)NC(=S)NC1(O)C(F)(F)F` (centres undefined): -8.32 (active).
Take `CN(C)CCCN(C(=O)c1ccc(S(=O)(=O)N2CCCCCC2)cc1)c1nc2cc3c(cc2s1)OCCO3`: the B-score result is “inactive”.
Still for that read-out and setting: the value for `Cc1cccc(Nc2nc(NCCO)nc(N3CCCC3)n2)c1` was “inactive”.
Still for that read-out and setting: the same measure for `Cc1ccc(CSCC(N)C(=O)O)cc1` (centres undefined): “inactive”; for `CCCCN(C1CCS(=O)(=O)C1)S(=O)(=O)c1ccc(C(C)C)cc1` (centres undefined): “inactive”; for `Cc1ccc(C(=O)N/C(=C/C=C/c2ccccc2)C(=O)NCc2ccco2)cc1`: -7.21 (active).
The same measure, in the same setting: the value for `C/C(CCc1ccccc1)=N\NC(=O)c1ccc(CN2CCOCC2)cc1` was “inactive”.
`O=C(NCCC1CCCCN1S(=O)(=O)c1ccc(F)cc1)C(=O)NC1CC1` (centres undefined): the B-score result was “inactive”.
The same measure, in the same setting: the value for `COc1ccc(S(=O)(=O)N2CCCC2CNC(=O)C(=O)NC2CC2)cc1` (centres undefined) was “inactive”; that for `O=C(O)Cc1ccc(NCc2ccccc2Cl)cc1` was “inactive”; that for `OCCCNc1nc(-c2ccccc2)c2cc(Cl)ccc2n1` was “inactive”.
For the molecule `Cc1ccc(-c2nn(-c3ccccc3)cc2C(=O)NCCCN2CCCC2=O)cc1`, the B-score result was “inactive”.
The same measure, in the same setting: the same measure for `COc1ccc(-n2nnnc2CNC(=O)c2ccc3ccccc3c2)cc1`: -5.47 (active); for `Nc1nnc(SCn2nnc3ccccc3c2=O)s1`: “inactive”.
Take `CC1(C)S[C@@H]2[C@H](N=CN3CCCCCC3)C(=O)N2[C@H]1C(=O)O`: the B-score result was “inactive”.
Same read-out and setting: the value for `O=S(=O)(c1cccc(-c2nnc3n2CCCCC3)c1)N1CCOCC1` was “inactive”; that for `Cc1cc(C)n(-c2cc(Oc3ccccc3)ncn2)n1` was “inactive”.
The same measure, in the same setting: the same measure for `COc1ccc(S(=O)(=O)N2CCOC23CCN(S(=O)(=O)c2ccc([N+](=O)[O-])cc2)CC3)cc1`: “inactive”; for `O=C(CN1CCN(c2ccc(O)cc2)CC1)Nc1cc(S(=O)(=O)N2CCOCC2)ccc1Cl`: “inactive”.
Still for that read-out and setting: the value for `Cc1ccc(S(=O)(=O)N2[C@@H](c3cccc(Cl)c3)C(C(=O)O)=CC[C@H]2c2ccc(Cl)c(Cl)c2)cc1` was “inactive”.
In the case of `COc1ccc(-c2ccc3nnc(SCC(=O)Nc4ccc(NC(C)=O)cc4)n3n2)cc1`, the B-score result is “inactive”.
Regarding `CCN1C(=O)[C@H]2[C@@H](c3ccc(C)cc3)N3C(=O)N(c4cccc(Br)c4)C(=O)[C@@]3(CC)[C@H]2C1=O`, the B-score entry was “inactive”.
